Source: PubChem BioAssay (National Center for Advancing Translational Sciences (NCATS))
A selection: hits, their analogues and other compounds. The true share with any hit is near 10%.
BAZ2B block – blocks human BAZ2B. Q9UIF8. AlphaScreen BAZ2B-H3K14Ac peptide displacement. Potency, µM (titrated, usually from 114 µM), for the others: top-dose activity change, negative = inhibition, most hits filed as inhibitors. actives 4.4% (n = 360,000). AID 504333; also: % is scaled to controls: 0 for no effect and ±100 for the full control effect; nearly all actives have a fitted effect of over 60% in size
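Multi-concentration screen (max 110 uM) measuring displacement of acetylated histone H3 peptide from BAZ2B by AlphaScreen, using 50 nM protein, 50 nM peptide and 10 ug/mL streptavidin donor plus Ni-chelate acceptor beads.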
G9a block – blocks human histone lysine methyltransferase G9a. AID 504332. actives 8.8% (n = 350,000). Potency, µM (doses to about 102 µM), without a hit: top-dose activity, negative = inhibition, hits mostly inhibitors. G9a H3K9 monomethylation, AlphaScreen, 2 h; also: % is scaled to controls: 0 for no effect and ±100 for the full control effect; nearly all actives have a fitted effect of over 75% in size
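Readings reflect AlphaScreen signal from monomethyl-H3K9 antibody detection. HMT at 20 nM; substrate b-H3K9 500 nM; cofactor SAM 20 uM; 2 h RT reaction; compounds tested as titrations in qHTS with 15 min preincubation.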
GLS inhibitor – glutaminase GLS (human) inhibition. O94925. GLS enzymatic activity, qHTS titration. Potency, µM (titrated, usually from 45.5 µM), for the others: at the highest dose activity change, negative = inhibition, actives largely listed as inhibitors. actives 0.21% (n = 410,000). AID 624170; also: % is scaled to controls: 0 for no effect and ±100 for the full control effect
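hKGA; 45 mM KH2PO4 pH 8.2 + 0.02% Tween-20; cpd via pin tool; 1 mM Gln soln; GluOx/HRP/Amplex Red; RT 30 min; fluor. t0 & final.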
HP1b binding inh – HP1-beta chromodomain-methylated histone interaction inhibition; Potency, µM (top dose mostly 114 µM), for inactives: at the top dose activity change, negative = inhibition, usual class: inhibitors; actives 0.56% (n = 390,000); AlphaScreen HP1-beta / biotin-H3K9me3 peptide binding; also: nearly all actives have a fitted effect of over 70% in size
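HP1-beta protein (50 nM final) preincubated 30 min at room temperature with biotinylated H3(1-18)K9me3 peptide (50 nM) in PBS pH 7.4, 0.01% Tween-20, then compound added for 30 min. AlphaScreen streptavidin donor/nickel chelate acceptor beads (10 ug/mL final), 30 min dark, luminescence read.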
JMJD2A Tudor – JMJD2A Tudor domain (human) inhibition; O75164; AlphaScreen JMJD2A-Tudor / H3K4me3 peptide binding; Potency, µM (highest dose often 114 µM), without a hit: top-dose activity change, negative = inhibition, most hits filed as inhibitors; actives 4.4% (n = 390,000); AID 504339; also: % is scaled to controls: 0 for no effect and ±100 for the full control effect; nearly all actives have a fitted effect of over 50% in size
Target sequence (O75164 whole entry, looked up, the tested form may be a part): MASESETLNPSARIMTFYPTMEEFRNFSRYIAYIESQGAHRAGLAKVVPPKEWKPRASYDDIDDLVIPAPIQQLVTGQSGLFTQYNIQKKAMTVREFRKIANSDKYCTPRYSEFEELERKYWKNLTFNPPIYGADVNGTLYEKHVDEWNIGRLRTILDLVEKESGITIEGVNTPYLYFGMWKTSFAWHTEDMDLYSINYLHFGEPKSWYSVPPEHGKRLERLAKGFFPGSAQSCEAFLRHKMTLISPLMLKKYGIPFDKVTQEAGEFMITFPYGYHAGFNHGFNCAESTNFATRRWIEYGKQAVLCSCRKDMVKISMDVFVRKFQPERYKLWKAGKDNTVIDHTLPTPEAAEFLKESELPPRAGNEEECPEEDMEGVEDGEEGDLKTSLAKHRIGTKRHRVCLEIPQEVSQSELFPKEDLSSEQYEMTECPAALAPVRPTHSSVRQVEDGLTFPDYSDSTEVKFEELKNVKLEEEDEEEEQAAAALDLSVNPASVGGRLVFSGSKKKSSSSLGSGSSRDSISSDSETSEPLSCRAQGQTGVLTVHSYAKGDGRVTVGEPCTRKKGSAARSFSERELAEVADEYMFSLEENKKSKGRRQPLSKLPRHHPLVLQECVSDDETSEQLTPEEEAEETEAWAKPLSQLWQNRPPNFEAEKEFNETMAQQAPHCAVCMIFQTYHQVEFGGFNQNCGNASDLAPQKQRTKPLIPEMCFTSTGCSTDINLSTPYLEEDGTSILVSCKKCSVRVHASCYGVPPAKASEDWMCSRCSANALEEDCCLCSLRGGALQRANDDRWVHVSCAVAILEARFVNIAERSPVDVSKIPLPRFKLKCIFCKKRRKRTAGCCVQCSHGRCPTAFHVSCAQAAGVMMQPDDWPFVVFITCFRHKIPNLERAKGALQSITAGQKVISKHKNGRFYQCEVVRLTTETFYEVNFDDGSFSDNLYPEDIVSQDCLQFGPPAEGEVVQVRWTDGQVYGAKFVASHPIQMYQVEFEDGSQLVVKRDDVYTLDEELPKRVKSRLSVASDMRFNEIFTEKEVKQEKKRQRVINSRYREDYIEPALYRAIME
L3MBTL1 block – inhibitors of human L3MBTL1. Q9Y468. AlphaScreen L3MBTL1–H3K9me1 peptide binding. Potency, µM (titrated, usually from 57.1 µM), without a hit: top-dose activity, negative = inhibition, hits mostly inhibitors. actives 0.66% (n = 230,000); also: % is scaled to controls: 0 for no effect and ±100 for the full control effect; nearly all actives have a fitted effect of over 60% in size
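Read-out is AlphaScreen signal from streptavidin donor and nickel chelate acceptor beads (10 ug/mL final each) bridging L3MBTL1 (50 nM) and biotinylated K9-monomethylated H3(1-15) peptide (75 nM), after 30 min compound exposure at room temperature.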
Numbers without * were called inactive; ? = inconclusive; / = no result shown; [ ] = dose if it differs, or a comment. Calls follow the shape of the dose curve; as a rule, active = well fitted curve in the direction sought with a large enough effect; inconclusive = small, poorly fitted or top-dose-only effect, or another doubt; inactive = no such curve, though single readings can be large; an effect the other way counts as inactive or inconclusive. Potency is read from the fitted curve at half-maximal effect.

SMILES | BAZ2B block | G9a block | GLS inhibitor | HP1b binding inh | JMJD2A Tudor | L3MBTL1 block
Nc1c(C(=O)Nc2ccccc2Cl)nnn1Cc1cccc(Cl)c1 | -13% | -7%[59 µM] | -1% | 21% | -11% | /
O=C(Cn1c(=O)c(CNc2ccccc2)cc2cc3c(cc21)OCCO3)Nc1ccccc1Cl | ? | ? | -18% | 52% | ? | /
Cc1ccc(NS(=O)(=O)c2cccc(F)c2)cc1C | / | / | / | / | -1% | /
CCCn1c(=O)[nH]c(=O)c2c1nc(-c1ccc(OC(F)(F)C(F)C(F)(F)F)cc1)n2CCOC (configuration not stated) | 9% | 25µM* | 2% | 53% | -5% | /
C/C=C/c1ccc(OCCNCc2ccccc2)c(OC)c1 | 56µM* | ? | 10% | ? | -18% | 1%
CCCCNc1nnc(SCC(=O)c2c[nH]c3ccccc23)s1 | -5% | 28µM* | -2% | 33% | -10% | -4%
CN(C)c1ccc(/C=C/c2ccncc2)cc1 | ? | ? | 1% | 32% | -29% | 3%[11.4 µM]
Fc1ccc(CSc2nncn2NCc2ccccc2)cc1 | 0% | 16%[59 µM] | -6% | 32% | -2% | 4%
O=C(CN1CCCC1)N1CCCc2ccccc21 | 50µM* | / | 0% | ? | 3.5µM* | -7%
CC1(C)Cc2c(ccc3ccccc23)/C(=C/C(=O)N2CCCCC2)N1 | 50µM* | ? | 1% | -12% | -58% | -9%
COc1cccc(-c2cc(N(C)Cc3ccco3)ncn2)c1 | / | -2%[0.501 µM] | / | / | / | /
Cc1cnc(CNC(=O)CC2C(=O)NCCN2Cc2ccccc2C(F)(F)F)cn1 (configuration not stated) | -23% | 32µM* | 1% | 62% | -5% | /
Cc1ccc(C)c(CN2CCC(CNC(=O)C(CC(C)C)N3Cc4ccccc4C3=O)CC2)c1 (configuration not stated) | -18% | ? | 14% | 12% | -5% | /
COC(=O)c1ccc(CNC(=O)COC(=O)c2cc(Cl)nc(Cl)c2)cc1 | -4% | 50µM* | 1% | 24% | -8% | 7%
Cn1cccc1Cc1nnc(SCC(=O)Nc2ccc(F)cc2F)n1-c1ccc(F)cc1 | ? | -1%[59 µM] | 1% | 15% | -26% | -12%
Cc1cccc(N=C2NC(=O)/C(=C/c3cccnc3)S2)c1C | -18% | ? | -2% | 6% | -26% | -9%
CCN1CCN(CCCOc2ccc(Cl)cc2Br)CC1 | 20µM* | / | 3% | ? | 22µM* | 26%
O=C(NNS(=O)(=O)c1ccc(Cl)cc1)c1cccc(S(=O)(=O)N2CCOCC2)c1 | -18% | ? | 11% | 26% | -7% | /
Cc1ccc2cc(C=C(C#N)C#N)c(N3CCCCC3)nc2c1 | ? | 45µM* | 36% | ? | ? | 7%
Cc1ccc(-c2csc(NC(=O)CSc3nc(C)cc(=O)[nH]3)n2)cc1 | ? | 45µM* | -4% | 11% | ? | /
COC(=O)c1ccccc1NC(=O)c1sc(=S)n(C)c1N | -36% | 7.9µM* | -13% | ? | -6%[11.4 µM] | -9%
C=CC(=O)NN(C)c1ncc(C(F)(F)F)cc1Cl | 1% | 30%[59 µM] | 3% | 32% | -15% | 6%
CC1CCc2c(nc3nc[nH]n3c2=O)C1 (configuration not stated) | 7% | 9% | 18% | 32% | -11% | /
O=C(Nc1ccc([N+](=O)[O-])cc1)c1ccccc1F | -28% | -4% | 2% | 51% | 2% | /
Cc1cccc(Nc2nc(N)c([N+](=O)[O-])c(NCc3ccccc3)n2)c1 | ? | -8%[12.7 µM] | 0% | ? | ? | ?
SMILES | BAZ2B block | G9a block | GLS inhibitor | HP1b binding inh | JMJD2A Tudor | L3MBTL1 block
Cc1cc(OC(C)C(=O)NCCCN2CCOCC2)c2c(C)cc(=O)oc2c1 (configuration not stated) | 0% | 17%[0.0925 µM] | 7% | 79µM* | -6% | /
C#CCOCCOCCOCCNc1nc(N2CCN(C(=O)[C@H]([C@@H](C)CC)n3cc([C@@H](N)CO)nn3)CC2)nc(N2CCN(C(=O)[C@H](Cc3ccc(O)cc3)n3cc([C@@H](N)C(C)CC)nn3)CC2)n1 (some centres not stated) | 35µM* | ? | 69% | 39% | 35µM* | ?
Cc1cc(/C=N/N2CCN(C)CC2)c(C)n1-c1ccc(Cl)cc1 | ? | 45µM* | -6% | ? | 50µM* | ?
O=C(CSc1ncnc2sc3c(c12)CCCC3)c1ccco1 | 12% | 34%[59 µM] | 1% | 45% | -31% | -4%
COc1ccc(N2C(=O)CC(N3CCN(C(=O)c4ccco4)CC3)C2=O)cc1 (configuration not stated) | -11% | 56µM* | 10% | 2% | -10% | 1%
O=C(NCCCc1nc2ccccc2n1Cc1ccccc1Cl)c1ccco1 | -20% | 7%[59 µM] | 10% | 26% | -17% | /
C/C(=N\NC(=O)c1c(C)nc2ccccn12)c1ccc(O)cc1O | 1.8µM* | 28% | -26% | 34% | -32% | /
Cc1ccc(OCCC(=O)Nc2ccc(F)c(Cl)c2)cc1 | 6% | 37%[59 µM] | 5% | 64% | 11% | 18%
Nn1cnnc1SC1CCCCC1NS(=O)(=O)c1ccccc1 (configuration not stated) | 71µM* | ? | -1% | 7% | -21% | 18%
COc1ccc([N+](=O)[O-])cc1/C=N/NC(=O)Cc1ccccc1 | 0% | 20% | -5% | 25% | -25% | 0%
CCOC(=O)c1cccc(Nc2ccc3cc(S(=O)(=O)N4CCCCC4)ccc3n2)c1 | 15% | -6%[59 µM] | -3% | 74% | 28% | /
O=C(COC(=O)c1ccccn1)Nc1ccccc1OC(F)F | 50µM* | 4% | 1% | 20% | 56µM* | /
C[C@H](NC(=O)c1nc[nH]c1C(=O)N1CCNCC1)C(=O)OCc1ccccc1 | 56µM* | -7%[2.33 µM] | -10% | 9% | 35µM* | 3%
Cc1nc(NC(=O)C2CCCC2)sc1Cc1ccc2c(c1)OCO2 | 50µM* | ? | 1% | 13% | ? | -15%
COc1ccc2[nH]c3c(=O)n(Cc4ccc(C(=O)N5CCC(C(N)=O)CC5)cc4)c(=S)[nH]c3c2c1 | ? | 3.2µM* | 22µM* | ? | 4µM* | 9%
O=C(/N=C1/c2ccccc2CN1c1ccccc1)Nc1ccccc1 | -12% | 12%[59 µM] | -12% | 34% | -13% | -1%
O=C(/C(=C(\[O-])c1ccccc1)[n+]1ccc2ccccc2c1)c1ccc(Cl)cc1 | 0% | 20µM* | -11% | 31% | -10% | 12%
